High-throughput results deposited in PubChem BioAssay by National Center for Advancing Translational Sciences (NCATS).
An excerpt weighted towards active compounds, which were near 19% of everything screened.
ELG1 DNA repair: qHTS screen for small molecules that inhibit ELG1-dependent DNA repair in human embryonic kidney (HEK293T) cells expressing luciferase-tagged ELG1. HEK293T ELG1-luciferase reporter, luminescence, 16 h; DNA damage induced by 5-fluorouridine. Potency, µM (highest dose often 46.1 µM), for the others: at the highest dose activity change, negative = inhibition, usual class: inhibitors. actives 2.3% (n = 330,000). AID 504467, 2011; further: potency means the concentration at half of the fitted maximal effect; nearly all actives have a fitted effect of over 55% in size
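Reporter activity after DNA damage by 5-fluorouridine is monitored. Compound-treated cells incubate 16 hr at 37 °C, then ONE-Glo is added for 30 min before luminescence reading.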
DT40 TDP1 CPT: qHTS for Inhibitors of human tyrosyl-DNA phosphodiesterase 1 (TDP1): qHTS in cells in presence of CPT; chicken DT40 Tdp1-/-;hTDP1 cells + 20 nM CPT, ATP luminescence, 48 h; Potency, µM (titrated, usually from 46.2 µM), inactives show at the highest dose activity change, negative = growth inhibition, usual class: inhibitors; actives 12% (n = 420,000); AID 686979, 2013; further: potency means the concentration at half of the fitted maximal effect; nearly all actives have a fitted effect of over 55% in size
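Cell growth measured by CellTiter-Glo luminescence after a minimum 48 h, 37 C compound exposure with 20 nM CPT in Tdp1-knockout DT40 cells stably expressing hTDP1, seeded 400/well; qHTS titration format.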
DT40 TDP1 no CPT: qHTS for Inhibitors of human tyrosyl-DNA phosphodiesterase 1 (TDP1): qHTS in cells in absence of CPT; actives 15% (n = 420,000); DT40 Tdp1-/- hTDP1 cells, no CPT, ATP luminescence, 48 h; Potency, µM (top dose mostly 46.2 µM), without a hit: at the highest dose activity change, negative = growth inhibition, hits mostly inhibitors; further: potency means the concentration at half of the fitted maximal effect; nearly all actives have a fitted effect of over 55% in size
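Chicken DT40 Tdp1-/- cells complemented with human TDP1, screened without camptothecin (DMSO vehicle only), 400 cells/well. Compounds pin-transferred, cells incubated at 37 °C for at least 48 hr. Growth read as ATP-dependent luminescence (CellTiter-Glo, 30 min at RT).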
IL1B secr inh: qHTS for Inhibitors of Inflammasome Signaling: IL-1-beta AlphaLISA Primary Screen; activity change, % at 57.5 µM; actives 4.7% (n = 360,000); AID 743279, 2014; THP-1 LPS/ATP IL-1B secretion, AlphaLISA, 16 h; stronger effect = lower value; in the data active means activity change below about -50%; inconclusive means mostly about -30% to -49%
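THP-1 cells pretreated 1 hr with compounds (up to 57.5 uM final), then stimulated with LPS (250 ng/mL final) plus ATP (1.25 mM final); secreted IL-1B measured by AlphaLISA after 16 hr, decreased signal indicating inhibition.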
HT1080-NT tox: qHTS for induction of synthetic lethality in tumor cells producing 2HG: qHTS for the HT-1080-NT fibrosarcoma cell line. Potency, µM (top dose mostly 46.1 µM), inactives show top-dose activity, negative = less viability, hits mostly cytotoxic. HT-1080-NT fibrosarcoma viability, CellTiter-Glo ATP luminescence, 48 h. actives 1.6% (n = 360,000);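 further: NT is the 2HG producing partner of a matched IDH1 knockdown line; potency means the concentration at half of the fitted maximal effect; 0% = DMSO-treated cells and -100% = media-only wells without cells; nearly all actives have a fitted effect of over 55% in size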
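Fibrosarcoma NT cells, 750 per well in 5% FBS RPMI, were exposed to compound for 48 hours. Viability: CellTiter-Glo luminescence.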
HT1080 IDH1KD tx: qHTS for induction of synthetic lethality in tumor cells producing 2HG: qHTS for the HT-1080-IDH1KD cell line; HT-1080 IDH1 knockdown viability, ATP luminescence, 48 h; Potency, µM (doses to about 46.1 µM), inactives show at the highest dose activity, negative = toxicity, most hits filed as cytotoxic; actives 2% (n = 360,000);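 further: potency means the concentration at half of the fitted maximal effect; 0% = DMSO wells and -100% = cell-free medium wells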
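Using the IDH1-knockdown HT-1080 line run in the same batch and compound series as the NT line, viability after 48 h at 37 °C was determined by CellTiter-Glo luminescence and expressed as % activity.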
Active calls of the source: *. Unless noted, the call rests on the fitted dose curve; in most records, active means well fitted curve in the direction sought with a large enough effect; inconclusive means small, poorly fitted or top-dose-only effect, or another doubt; inactive means no such curve, though single readings can be large; an effect the other way counts as inactive or inconclusive. Unless noted, on the % scale 0 is the no-effect control and ±100 the full control effect.

Screening CCc1ccc(OC)c(S(=O)(=O)Nc2ccc(Cc3ccncc3)cc2)c1 returned ELG1 DNA repair -28%, DT40 TDP1 CPT 7.3µM*, DT40 TDP1 no CPT 8.2µM*, IL1B secr inh -76*, HT1080-NT tox inconclusive and HT1080 IDH1KD tx inconclusive.
Screening O=C(NC1CCCC1)c1ccc2c(c1)N(Cc1ccc(C(F)(F)F)cc1)C(=O)c1ccccc1S2 returned DT40 TDP1 CPT 21µM* and DT40 TDP1 no CPT 9.2µM*.
Screening Cc1cc2nc(N=C(N)N)nc(C)c2cc1C returned ELG1 DNA repair inconclusive, DT40 TDP1 CPT 15µM*, DT40 TDP1 no CPT 8.2µM*, IL1B secr inh -78*, HT1080-NT tox -22% and HT1080 IDH1KD tx 0%.
Screening O=c1c(-c2nnc(SCc3ccc(Cl)c(Cl)c3)o2)cccn1Cc1ccccc1 returned ELG1 DNA repair -20%, DT40 TDP1 CPT inconclusive, DT40 TDP1 no CPT 21µM*, IL1B secr inh 39, HT1080-NT tox -5% and HT1080 IDH1KD tx 0%.
c1ccc(-c2[nH]ncc2CN2CCc3ccccc3C2)cc1 was read as ELG1 DNA repair 4%, DT40 TDP1 CPT 4%, DT40 TDP1 no CPT -28%, IL1B secr inh -1, HT1080-NT tox -16% and HT1080 IDH1KD tx -19%.
CC1CCN(S(=O)(=O)N2CCN(C(=O)c3ccc4c(c3)OCO4)CC2)CC1 was read as ELG1 DNA repair -22%, DT40 TDP1 CPT 5%, DT40 TDP1 no CPT -1%, IL1B secr inh 23, HT1080-NT tox 7% and HT1080 IDH1KD tx 7%.
For COC(=O)c1c(SCC(=O)Nc2cc(F)ccc2F)[nH]c2ccc(C)cc2c1=O the results were DT40 TDP1 CPT 8.2µM* and DT40 TDP1 no CPT 8.2µM*.
For CC(=O)Nc1ccc(S(=O)(=O)N2CCC(N3CCCCC3)CC2)cc1 the results were ELG1 DNA repair 3%, DT40 TDP1 CPT -8%, DT40 TDP1 no CPT -15%, IL1B secr inh 19, HT1080-NT tox -2% and HT1080 IDH1KD tx 14%.
Cc1cccc(NC(=O)C(C)Sc2nc3nc(C)cc(C)n3n2)c1 (stereo not drawn) was read as ELG1 DNA repair -1%, DT40 TDP1 CPT -19%, DT40 TDP1 no CPT -26%, IL1B secr inh 8, HT1080-NT tox 2% and HT1080 IDH1KD tx 14%.
COc1ccc(C(=O)c2c(C)oc3ccc(O)c(CN4CCOCC4)c23)cc1 was read as ELG1 DNA repair inconclusive, DT40 TDP1 CPT inconclusive, DT40 TDP1 no CPT 18µM*, IL1B secr inh 1, HT1080-NT tox -8% and HT1080 IDH1KD tx -14%.
`Cc1ccc(C)c(OCCC(=O)OCC(=O)NCc2ccc(F)cc2)c1` gave ELG1 DNA repair 19%, DT40 TDP1 CPT -24%, DT40 TDP1 no CPT 9%, IL1B secr inh 9, HT1080-NT tox 1% and HT1080 IDH1KD tx 0%.
Screening CCN(CC)S(=O)(=O)c1cc(NC(=O)[C@@H](NC(N)=O)C(C)C)ccc1C returned ELG1 DNA repair -9%, DT40 TDP1 CPT -3%, DT40 TDP1 no CPT -16%, IL1B secr inh 22, HT1080-NT tox 10% and HT1080 IDH1KD tx 28%.
`CCOc1[nH]c(/N=C/c2ccc(OC)cc2)c(C#N)c1C#N` gave DT40 TDP1 CPT -29% and DT40 TDP1 no CPT -11%.
c1cc2c(cc1C1CCCCC1)c1c3n2CCN[C@H]3CCC1 was read as DT40 TDP1 CPT 11µM* and DT40 TDP1 no CPT 11µM*.
`Cc1nc(/N=C(\N)NC(=O)N2c3ccccc3Sc3ccccc32)nc2ccccc12` gave ELG1 DNA repair -19%, DT40 TDP1 CPT inconclusive, DT40 TDP1 no CPT inconclusive, IL1B secr inh 8, HT1080-NT tox -1% and HT1080 IDH1KD tx -1%.
For Cc1ccc(S(=O)(=O)N2CCCC(c3nnc4n3-c3ccccc3SC4)C2)cc1 (stereo not drawn) the results were ELG1 DNA repair inconclusive, DT40 TDP1 CPT inconclusive, DT40 TDP1 no CPT 15µM*, IL1B secr inh -10, HT1080-NT tox 0% and HT1080 IDH1KD tx -1%.
`CN(C)S(=O)(=O)c1cccc(C(=O)Nc2ccccc2N2CCCCC2)c1` gave ELG1 DNA repair 2%, DT40 TDP1 CPT inconclusive, DT40 TDP1 no CPT inconclusive, IL1B secr inh 19, HT1080-NT tox 15% and HT1080 IDH1KD tx 9%.
c1coc(CNc2nc(-c3ccncc3)cs2)c1 was read as ELG1 DNA repair inconclusive, DT40 TDP1 CPT inconclusive, DT40 TDP1 no CPT -21%, IL1B secr inh -18, HT1080-NT tox 3% and HT1080 IDH1KD tx -4%.
`O=C(NCCN1CCN(c2ccccc2)CC1)Nc1ccc(Cl)cc1` gave ELG1 DNA repair -13%, DT40 TDP1 CPT -5%, DT40 TDP1 no CPT -26%, IL1B secr inh inconclusive, HT1080-NT tox inconclusive and HT1080 IDH1KD tx -17%.
Screening COc1ccc(OCc2ccc(-c3nc(C#N)c(N4CCCCC4)o3)o2)cc1 returned DT40 TDP1 CPT 1% and DT40 TDP1 no CPT inconclusive.
For COc1ccc(C(=O)NC2CC2)cc1OC1CCN(Cc2ccc(NC(C)=O)cc2)CC1 the results were ELG1 DNA repair -19%, DT40 TDP1 CPT 9%, DT40 TDP1 no CPT 19%, IL1B secr inh 26, HT1080-NT tox -11% and HT1080 IDH1KD tx 1%.
For COc1ccc(NS(=O)(=O)c2cc([N+](=O)[O-])ccc2N/N=C/c2c(C)[nH]c3ccccc23)cc1 the results were DT40 TDP1 CPT inconclusive, DT40 TDP1 no CPT 23µM*, IL1B secr inh 21, HT1080-NT tox 2% and HT1080 IDH1KD tx -1%.
